Source: ChEMBL document CHEMBL1961873, “Compounds: GSK PKIS; Assays: Nanosyn kinase panel” (2012)

biological target: Fibroblast growth factor receptor 3 (Homo sapiens) (UniProt P22607); details: at 0.1 µM
Sequence (P22607 23-806 limits assumed): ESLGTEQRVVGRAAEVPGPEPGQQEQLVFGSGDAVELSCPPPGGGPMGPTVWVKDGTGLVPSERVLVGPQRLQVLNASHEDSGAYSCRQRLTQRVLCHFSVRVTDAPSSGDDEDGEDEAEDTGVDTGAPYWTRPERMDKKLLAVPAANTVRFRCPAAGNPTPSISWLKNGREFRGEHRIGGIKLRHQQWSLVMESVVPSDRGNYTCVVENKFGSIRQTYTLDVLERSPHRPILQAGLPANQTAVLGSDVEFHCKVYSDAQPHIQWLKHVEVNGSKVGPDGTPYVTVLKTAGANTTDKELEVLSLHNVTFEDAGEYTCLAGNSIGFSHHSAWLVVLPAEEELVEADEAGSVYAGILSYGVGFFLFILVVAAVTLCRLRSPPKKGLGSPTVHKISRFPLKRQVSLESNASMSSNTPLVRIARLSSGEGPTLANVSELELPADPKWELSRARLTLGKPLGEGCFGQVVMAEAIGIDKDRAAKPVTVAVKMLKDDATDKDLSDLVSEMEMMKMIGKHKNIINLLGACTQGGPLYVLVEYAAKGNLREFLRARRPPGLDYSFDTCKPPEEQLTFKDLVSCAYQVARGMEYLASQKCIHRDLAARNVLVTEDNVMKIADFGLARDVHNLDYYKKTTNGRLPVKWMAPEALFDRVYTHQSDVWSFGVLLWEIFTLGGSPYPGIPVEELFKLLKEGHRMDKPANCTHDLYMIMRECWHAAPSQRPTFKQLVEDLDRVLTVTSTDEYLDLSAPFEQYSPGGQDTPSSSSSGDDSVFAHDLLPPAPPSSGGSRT

Question: Which inhibition does the source give for `O=C(Nc1n[nH]c2nnc(-c3cccnc3)cc12)C1CC1` here?
Answer: 0.05%

Question: `CN1CCC(n2cnc(-c3ccc(F)cc3)c2-c2ccnc(NCCO)n2)CC1` was tested. Which inhibition did it give?
Answer: 7.57%

Question: Which inhibition does the source give for `COc1cc2c(cc1Nc1nc(Nc3cccc(F)c3C(N)=O)c3cc[nH]c3n1)N(C(=O)CN1CCN(C(C)C)CC1)CC2` here?
Answer: 7.88%

Question: With `COc1ccc2ncn(-c3cc(O[C@H](C)c4ccccc4C(F)(F)F)c(C(N)=O)s3)c2c1` as the molecule, how does the inhibition read?
Answer: 0.12%

Question: `O=C(O[C@H]1CN[C@H](C#Cc2cc3ncnc(Nc4ccc5c(ccn5Cc5cc(F)ccc5F)c4)c3s2)C1)N1CCOCC1` was tested. Which inhibition did it give?
Answer: 5.33%

Question: For `c1ccc(-c2n[nH]cc2-c2ccnc(-c3ccc(OCCn4ccnc4)cc3)c2)nc1`, which inhibition is on record?
Answer: 1.79%

Question: With `CCn1c(-c2nonc2N)nc2cncc(C(=O)NCCNC)c21` as the molecule, how does the inhibition read?
Answer: 2%

Question: `COc1cc(N2CCN(C(C)C)CC2)ccc1Nc1nc(Nc2cccc3ncccc23)c2cc[nH]c2n1` was tested. Which inhibition did it give?
Answer: 0.3%

Question: Which inhibition does the source give for `Cc1cc(O)cc(C)c1/C=C/c1cncc(C(N)=O)c1` here?
Answer: 4.56%

Question: Which inhibition does the source give for `FC(F)(F)CNc1nccc(-c2cnn3ncccc23)n1` here?
Answer: 3.73%

Question: `COc1ccc(-c2nn3ncccc3c2-c2ccnc(Nc3ccc(F)c(F)c3)n2)cc1` was tested. Which inhibition did it give?
Answer: 5.17%

Question: `COc1ccc(Nc2ncc(-c3ccccc3)o2)cc1OC` was tested. Which inhibition did it give?
Answer: 2.32%

Question: With `CS(=O)(=O)CCNCc1ccc(-c2ccc3ncnc(Nc4ccc(OCc5cccc(C(F)(F)F)c5)cc4)c3c2)o1` as the molecule, how does the inhibition read?
Answer: 9.13%

Question: How did the inhibition turn out when `CNC(=O)c1ncccc1Nc1nc(Nc2cc3c(cc2OC)CCCN3C(=O)CN(C)C)nc2[nH]ccc12` was run?
Answer: 7.55%

Question: With `CS(=O)(=O)Nc1ccc(-c2ccc3c(NC(=O)C4CC4)n[nH]c3c2)cc1` as the molecule, how does the inhibition read?
Answer: 6.11%

Question: `CN(c1ccc(NC(=O)NCCN2CCOCC2)cc1)c1ccnc(Nc2ccc(CS(C)(=O)=O)cc2)n1` was tested. Which inhibition did it give?
Answer: 6.19%

biological target: Fibroblast growth factor receptor 3 (Homo sapiens) (UniProt P22607); details: at 1 µM

Question: `COc1cccc(-n2ncc3c(N/N=C/c4ccc(C(=O)NCCN(C)C)cc4)ncnc32)c1` was tested. Which inhibition did it give?
Answer: 9.95%

Question: With `O=C(O[C@H]1CN[C@H](C#Cc2cc3ncnc(Nc4ccc5c(cnn5Cc5ccccc5)c4)c3s2)C1)N1CCOCC1` as the molecule, how does the inhibition read?
Answer: 0.43%

Question: With `COc1cc(N2CCN(C(C)C)CC2)ccc1Nc1nc(Nc2cccc(F)c2C(=O)O)c2cc[nH]c2n1` as the molecule, how does the inhibition read?
Answer: 8.48%

Question: `COC(=O)Nc1nc2ccc(Oc3ccc(NC(=O)Nc4cc(C(F)(F)F)ccc4F)cc3)cc2s1` was tested. Which inhibition did it give?
Answer: 11.5%

Question: Which inhibition does the source give for `CCS(=O)(=O)c1ccc(OC)c(Nc2ncc(-c3cccc(C(C)=O)c3)o2)c1` here?
Answer: 60%

Question: How did the inhibition turn out when `CN(C)CCNC(=O)Nc1ccc(N(C)c2ccnc(Nc3ccc(CS(C)(=O)=O)cc3)n2)cc1` was run?
Answer: 5.98%

Question: `CC1(C)CC(n2cnc(-c3ccc(F)cc3)c2-c2ccnc(N)n2)CC(C)(C)N1` was tested. Which inhibition did it give?
Answer: 1.55%

Question: How did the inhibition turn out when `CCS(=O)(=O)c1ccc(OC)c(Nc2ncc(-c3cccc(F)c3)o2)c1` was run?
Answer: 77.3%

Question: With `Fc1cccc(COc2ccc(Nc3ncncc3C#Cc3ccccc3)cc2Cl)c1` as the molecule, how does the inhibition read?
Answer: 3.8%

Question: Which inhibition does the source give for `COc1ccccc1-c1cc(/C=C2\C(=O)Nc3ncc(Br)cc32)cc(Br)c1O` here?
Answer: 14%

Question: With `OCCCNc1nccc(-c2c(-c3ccc(F)cc3)nn3cc(C(F)(F)F)ccc23)n1` as the molecule, how does the inhibition read?
Answer: 1.53%

Question: With `NS(=O)(=O)c1ccc(N/N=C2\C(=O)Nc3cccc(CCc4ccncc4)c32)cc1` as the molecule, how does the inhibition read?
Answer: 19.2%

Question: With `O=C1Nc2ccccc2/C1=C1\CCc2cc(O)ccc21` as the molecule, how does the inhibition read?
Answer: 30.9%

Question: Which inhibition does the source give for `COc1cccc(Nc2nccc(-c3cnn4ncccc34)n2)c1` here?
Answer: 10.9%

Question: `CS(=O)(=O)Nc1ccc(-c2cc(-c3ccccc3)cc(C(N)=O)c2N)cc1` was tested. Which inhibition did it give?
Answer: 8.3%

Question: `O=C(Nc1n[nH]c2nnc(-c3cccnc3)cc12)C1CC1` was tested. Which inhibition did it give?
Answer: 1.8%

Question: Which inhibition does the source give for `CN1CCC(n2cnc(-c3ccc(F)cc3)c2-c2ccnc(NCCO)n2)CC1` here?
Answer: 5.67%

Question: How did the inhibition turn out when `COc1cc2c(cc1Nc1nc(Nc3cccc(F)c3C(N)=O)c3cc[nH]c3n1)N(C(=O)CN1CCN(C(C)C)CC1)CC2` was run?
Answer: 3.19%

Question: `COc1ccc2ncn(-c3cc(O[C@H](C)c4ccccc4C(F)(F)F)c(C(N)=O)s3)c2c1` was tested. Which inhibition did it give?
Answer: 3.58%

Question: For `O=C(O[C@H]1CN[C@H](C#Cc2cc3ncnc(Nc4ccc5c(ccn5Cc5cc(F)ccc5F)c4)c3s2)C1)N1CCOCC1`, which inhibition is on record?
Answer: 3.1%

Question: Which inhibition does the source give for `c1ccc(-c2n[nH]cc2-c2ccnc(-c3ccc(OCCn4ccnc4)cc3)c2)nc1` here?
Answer: 4.74%

Question: With `CCn1c(-c2nonc2N)nc2cncc(C(=O)NCCNC)c21` as the molecule, how does the inhibition read?
Answer: 5.02%

Question: Which inhibition does the source give for `COc1cc(N2CCN(C(C)C)CC2)ccc1Nc1nc(Nc2cccc3ncccc23)c2cc[nH]c2n1` here?
Answer: 0.87%

Question: How did the inhibition turn out when `Cc1cc(O)cc(C)c1/C=C/c1cncc(C(N)=O)c1` was run?
Answer: 4.79%

Question: With `FC(F)(F)CNc1nccc(-c2cnn3ncccc23)n1` as the molecule, how does the inhibition read?
Answer: 2.58%

Question: `COc1ccc(-c2nn3ncccc3c2-c2ccnc(Nc3ccc(F)c(F)c3)n2)cc1` was tested. Which inhibition did it give?
Answer: 7.65%

Question: With `COc1ccc(Nc2ncc(-c3ccccc3)o2)cc1OC` as the molecule, how does the inhibition read?
Answer: 13.2%

Question: Which inhibition does the source give for `CS(=O)(=O)CCNCc1ccc(-c2ccc3ncnc(Nc4ccc(OCc5cccc(C(F)(F)F)c5)cc4)c3c2)o1` here?
Answer: 10.7%

Question: How did the inhibition turn out when `CNC(=O)c1ncccc1Nc1nc(Nc2cc3c(cc2OC)CCCN3C(=O)CN(C)C)nc2[nH]ccc12` was run?
Answer: 4.61%

Question: With `CS(=O)(=O)Nc1ccc(-c2ccc3c(NC(=O)C4CC4)n[nH]c3c2)cc1` as the molecule, how does the inhibition read?
Answer: 5.97%

Question: `CN(c1ccc(NC(=O)NCCN2CCOCC2)cc1)c1ccnc(Nc2ccc(CS(C)(=O)=O)cc2)n1` was tested. Which inhibition did it give?
Answer: 10.3%
